About 2,100 (0.62%) of roughly 340,000 compounds were called active.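 Rule for the calls: active = first-screen hits whose inhibition reached a set limit at any dose in the follow-up dose series; inconclusive = inhibition above the set first-screen limit but never retested; inactive = the rest.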 The list is a sample of the results. Potency and affinity values are given separately.
Target: Rac GTPase-activating protein 1 (Homo sapiens) (UniProt Q9H0H5)
Assay: blockers of MgcRacGAP-driven Rac1 GTP hydrolysis – biochemical, ADP Hunter fluorescence, primary and confirmatory, confirmation (AID 624330);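 note: fluorescence reports GDP produced by GAP-driven GTP hydrolysis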
Details: MgcRacGAP-stimulated Rac1 GTP hydrolysis, at 30 µM, hits give high values, GST-tagged Rac1 F28L mutant substrate

Sequence of Rac GTPase-activating protein 1 (Homo sapiens) (Q9H0H5 whole entry, looked up): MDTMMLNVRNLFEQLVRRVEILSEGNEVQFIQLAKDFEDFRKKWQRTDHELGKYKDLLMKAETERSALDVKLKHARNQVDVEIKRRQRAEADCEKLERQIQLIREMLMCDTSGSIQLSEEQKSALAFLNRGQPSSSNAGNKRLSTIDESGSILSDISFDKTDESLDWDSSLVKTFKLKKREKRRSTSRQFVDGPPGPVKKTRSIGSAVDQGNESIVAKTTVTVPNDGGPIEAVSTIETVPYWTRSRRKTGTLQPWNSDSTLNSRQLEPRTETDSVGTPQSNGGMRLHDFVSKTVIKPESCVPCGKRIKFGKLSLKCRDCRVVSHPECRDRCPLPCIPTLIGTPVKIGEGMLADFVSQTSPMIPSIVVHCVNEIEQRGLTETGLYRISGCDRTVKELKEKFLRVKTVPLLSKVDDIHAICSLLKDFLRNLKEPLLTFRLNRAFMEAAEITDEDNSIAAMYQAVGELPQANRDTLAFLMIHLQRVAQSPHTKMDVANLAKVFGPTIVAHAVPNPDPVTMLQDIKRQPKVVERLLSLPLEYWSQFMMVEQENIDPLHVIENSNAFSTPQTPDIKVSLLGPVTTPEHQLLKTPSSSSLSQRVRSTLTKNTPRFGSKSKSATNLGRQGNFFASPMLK

inhibition, inactive:
CC1Cc2ccccc2N1C(=O)CSc1nc2ccccc2s1 (stereo unspecified) 11.8%
CC(C)=NNC(=O)CN1C(=O)NC2NC(=O)NC21 (stereo unspecified) 6.56%
CC1(C)C2CCC(CN)C1C2 (stereo unspecified) 5.66%
Cc1nnc2sc(SCC(=O)Nc3cccc(Cl)c3)nn2c1=O 5.95%
COCC(C)n1c(C)cc(C(=O)CSc2nnnn2-c2ccc(O)cc2)c1C (stereo unspecified) 6.49%
COc1cc(/C=C2\NC(=S)N(C)C2=O)ccc1OCc1ccccc1F -3.41%
Cc1cc(/C=C2\NC(=S)N(C)C2=O)ccc1N1CCCC1 22.4%
O=C(NN=Cc1ccccc1C(=O)O)c1ccc(NS(=O)(=O)c2cccs2)cc1 5.61%
O=C(Cn1ccccc1=O)Nc1ccc(Cl)c(S(=O)(=O)N2CCCCC2)c1 1.69%
c1ccc(-c2csc(-c3cccnc3)n2)cc1 9.56%
Fc1ccccc1-c1csc(-c2cccnc2)n1 -4.78%
Fc1ccc(-c2csc(-c3cccnc3)n2)cc1F 7.05%
NC(=O)c1cc(-c2csc(-c3cccnc3)n2)ccc1O 18.7%
COc1ccc(NC(=O)Nc2cccc3c2O[C@H](CN(C)S(=O)(=O)c2c(C)noc2C)[C@@H](C)CN([C@H](C)CO)C3=O)cc1 6.8%
Fc1ccc(-n2cnnn2)c(F)c1 3.22%
CCCOc1ccc(C(=O)Nc2ccc(N3CCN(C(=O)c4ccco4)CC3)cc2)cc1 3.27%
CCC(C)[C@H](NC(=O)[C@@H]1Cc2ccccc2CN1)C(=O)Nc1ccc2c(c1)OCO2 (stereo partly specified) -13.9%
CCN(CC)c1ccc(S(=O)(=O)N2CCOCC2)cc1NC(=O)COC(=O)/C=C/c1ccc(C)o1 2.13%
COc1cc(/C=C/C(=O)OCC(=O)Nc2cc(S(=O)(=O)N3CCCC3)ccc2Cl)cc(OC)c1OC -3.8%
COc1cccc(NC(=O)CN(C)C(C)C(=O)Nc2ccc(S(=O)(=O)N3CCCC3)cc2)c1 (stereo unspecified) -2.38%
CCN(CC)c1ccc(S(=O)(=O)N2CCOCC2)cc1NC(=O)COC(=O)/C=C/c1ccccc1 -3.02%
COc1cc(/C=C/C(=O)OCC(=O)Nc2ccc(C)c(S(=O)(=O)N3CCCCC3)c2)ccc1O 13.2%
COc1cccc(/C=C/C(=O)OCC(=O)Nc2cc(S(=O)(=O)N3CCOCC3)ccc2C)c1 2.2%
COc1cccc(/C=C/C(=O)OCC(=O)Nc2ccc(S(=O)(=O)N3CCCC3)cc2)c1 1.91%
CCN(CC(=O)Nc1cccc(S(=O)(=O)N2CCCC2)c1)CC(=O)Nc1ccccc1OC 2.96%
C=CCn1c(C(C)C)nc2ccccc21 4.59%
O=C1CN(C(=O)COC(=O)CCc2ccccc2O)c2ccccc2N1 1.54%
N#CC1(N2CCN(C(=O)c3ccccc3)CC2)CCCCC1 8.68%
Clc1ccc(N2CCN(c3ncnc4c3oc3ccccc34)CC2)cc1 -2.02%
CCC(=O)Nc1cccc(C(=O)OCc2cccc([N+](=O)[O-])c2)c1 5.63%
Cc1cc(C(=O)Nc2c(C)n(C)n(-c3ccccc3)c2=O)on1 11.2%
O=C(c1ccc(F)cc1F)N1CCN(S(=O)(=O)c2ccc3c(c2)OCCO3)CC1 7.11%
COc1cc2cnc(CCO[C@H]3CCCCO3)cc2cc1OC 7.49%
COc1ccc(NC(=O)Cc2ccsc2)cc1S(=O)(=O)N1CCOCC1 -4.48%
Cc1ccc(-c2onc3ccc(C4OCCO4)cc23)cc1 12.2%
CSc1ccccc1NC(=O)NCCCl -4.18%
CCCN1CCN(CCCNC(=O)C(CC)n2nc(C)n3c(cc4occc43)c2=O)CC1 (stereo unspecified) 10.2%
O=C(CCl)Nc1sccc1C(=O)c1ccccc1 11.5%
CCOc1ccc(C2Nc3ccc4ccccc4c3-c3c2c(=O)oc2ccccc32)cc1 (stereo unspecified) 5.67%
CC(=O)CCc1c(C)nc2ccc(C(=O)O)cc2c1Cl -3.43%
Cc1nc2ccc(C(=O)O)cc2nc1C 8.31%
Cc1cc(C)nc(NC2=NCCN2C(=O)NC2CCCCC2)n1 1.52%
Nc1ncnc2c1ncn2[C@@H]1O[C@H](CNCc2ccccc2OCc2ccc(Cl)cc2Cl)[C@@H](O)[C@H]1O 6.96%
COc1ccccc1/C=N/NC(=O)c1ccc(NC(=O)c2ccccc2Br)cc1 1.59%
Cc1ccc(NC(=O)NC(=O)CSc2n[nH]c(N)n2)c(C)c1 -33.7%
Cc1oc(-c2nc3ccccc3n2C)cc1C(=O)c1ccccc1 -4.53%
CC(=O)N1CCN(c2ccc(NC(=O)c3ccc4c(c3)OCO4)cc2)CC1 9.85%
O=C(O)c1cc(NCc2ccc3c(c2)OCO3)ccc1N1CCOCC1 12.2%
O=C(CN1CCN(Cc2ccc3c(c2)OCO3)CC1)Nc1ccc(N2CCOCC2)cc1 -4.89%
O=C(O)c1ccc(NCc2ccc3c(c2)OCO3)cc1 7.49%
O=C(NCc1ccc2c(c1)OCO2)C(=O)NCC1OCCN1S(=O)(=O)c1ccccc1 (stereo unspecified) 4.4%
Cc1cccc(OCC(=O)N2CCCc3ccccc32)c1 -0.63%
COc1ccc(CN(C)CCCn2cnc(C(=O)Nc3ccc(C)c(C)c3)n2)cc1OC 8.28%
O=C(c1ccco1)N1CCN(Cc2cccc3ccccc23)CC1 15.8%
CCN1CCN(Cc2cccc(Oc3ccccc3)c2)CC1 22.4%
COc1cc(CN2CCN(Cc3ccccc3C(F)(F)F)CC2)cc(OC)c1OC 5.51%
CN1CCN(Cc2cccc(Oc3ccccc3)c2)CC1 4.23%
COc1ccccc1CN1CCN(C(=O)c2ccco2)CC1 -1.8%
COc1cccc(CN2CCN(c3ncccn3)CC2)c1OC 2.75%
Cc1cc(Br)ccc1NC(=O)CCSc1ccccc1 2.79%
Cc1ccc(NC(=O)c2cc(N(C)C)ccc2[P+](=O)O)cc1 4.54%
Cc1ccc(C(=O)O)cc1N1CCCC1=O -7.73%
CCC(Sc1nc2n[nH]c(C)c2c(=N)n1-c1ccc(C)c(Cl)c1)C(=O)N1CCOCC1 (stereo unspecified) 8.01%
Oc1ccccc1CN1CCCC(N2CCc3ccccc3C2)C1 (stereo unspecified) 12.1%
c1ccc2c(c1)CCN(C1CCCCC1)C2 26.9%
COCCN(CCOC)C(=O)COC(=O)c1ccc(Cl)c(S(=O)(=O)N(C)c2ccccc2)c1 3.9%
CC1=C(SCc2ccccc2)C(=O)c2ccccc2C1=O -10.4%
O=S1(=O)N=C(SCCO)c2ccccc21 4.31%
Cc1ccc(OCCNC(=O)C(C)SCC(=O)Nc2ccc(F)cc2)cc1 (stereo unspecified) 1.75%
O=C1C=CC(=O)N1c1ccc(O)cc1 15.3%
O=C(O)c1ccc2c(c1)C(=O)N(c1ccc(Nc3ccccc3)cc1)C2=O 9.3%
O=C(c1ccc(Cl)c(Cl)c1)c1cc(-c2ccccn2)c(N2CCOCC2)s1 6.1%
COc1ccc(-c2cc(C(=O)N3CCN(c4ccccc4)CC3)c3ccccc3n2)cc1 -2.68%
CC(=O)c1ccc(N2CCN(C(=O)c3ccc(C(=O)c4ccccc4)cc3)CC2)cc1 -1.4%
Cc1ccc(-c2cc(C(=O)N3CCN(c4ccccc4O)CC3)c3ccccc3n2)cc1 2.39%
COc1ccc(N2CCN(C(=O)c3cc(C4CC4)nn3-c3ccccc3)CC2)cc1 27.4%
O=C(c1ccccc1)N1CCN(c2ccccc2)CC1 5.43%
O=C(c1cc(C2CC2)nn1-c1ccccc1)N1CCN(c2ccccc2O)CC1 5.58%
O=C(c1ccc(Cl)c(S(=O)(=O)N2CCCC2)c1)N1CCN(c2ccc(F)cc2)CC1 6.75%
O=C(c1ccc(Cl)c(S(=O)(=O)N2CCCCC2)c1)N1CCN(c2ccccc2)CC1 11.4%
CCOC(=O)c1c(C)[nH]c(C(=O)N/N=C/c2ccc(OC)c(OC)c2)c1C -4.46%
COc1ccc(NC(=O)c2cccc(NC3=NC4CS(=O)(=O)CC4S3)c2)cc1Cl (stereo unspecified) 10.8%
CCc1nnc(N/N=C\c2ccc(OC(C)=O)c(OC)c2)n1N 10.6%
CCC1(CC)C(=O)N(c2ccccc2)C(=N)N(c2ccccc2)C1=O -9.62%
N#Cc1cccc(NC(=O)CN2CCN(Cc3ccccc3)CC2)c1 10.1%
Cc1nc(N)c2c(Cc3cccc4ccccc34)nn(C(C)(C)C)c2n1 2.87%
COc1ccccc1CN(C)C(=O)c1sccc1-c1ccccc1 -0.12%
Cc1ccc(/C(N)=N/OC(=O)c2ccc3ccccc3c2)cc1 7.71%
O=C(NCCCN1CCOCC1)c1cc(-c2ccc(F)cc2)on1 5.56%
C/C(=N/NC(=O)CNC(=O)c1cccs1)c1ccc(Cl)cc1 5.28%
Oc1ccc2ccccc2c1/C=N/c1nc2c(s1)CCCC2 16%
COc1cccc(C=Nc2ccc3c(c2)CCC3)c1O 6.65%
COc1ccc(N=Cc2c(O)ccc3ccccc23)cc1 14.5%
COc1cccc(C=Nc2cc(C)on2)c1O 10.4%
COc1ccc2c(c1)CCc1sc(NC(=O)c3ccco3)nc1-2 9.86%
COc1ccc2c(c1)Cc1sc(NC(=O)c3ccccc3)nc1-2 15.1%
